# How the values were obtained:
# [1] = molecular target: Serine/threonine-protein kinase MRCK alpha (Homo sapiens) (UniProt Q5VT25); conditions: at 0.1 µM
# [2] = molecular target: Serine/threonine-protein kinase MRCK alpha (Homo sapiens) (UniProt Q5VT25); conditions: at 1 µM
# [3] = molecular target: Serine/threonine-protein kinase MRCK beta (Homo sapiens) (UniProt Q9Y5S2); conditions: at 0.1 µM
# [4] = molecular target: Serine/threonine-protein kinase MRCK beta (Homo sapiens) (UniProt Q9Y5S2); conditions: at 1 µM
# [5] = molecular target: Ribosomal protein S6 kinase alpha-5 (Homo sapiens) (UniProt O75582); conditions: at 0.1 µM
# Chain of Ribosomal protein S6 kinase alpha-5 (Homo sapiens) (O75582 whole entry, looked up): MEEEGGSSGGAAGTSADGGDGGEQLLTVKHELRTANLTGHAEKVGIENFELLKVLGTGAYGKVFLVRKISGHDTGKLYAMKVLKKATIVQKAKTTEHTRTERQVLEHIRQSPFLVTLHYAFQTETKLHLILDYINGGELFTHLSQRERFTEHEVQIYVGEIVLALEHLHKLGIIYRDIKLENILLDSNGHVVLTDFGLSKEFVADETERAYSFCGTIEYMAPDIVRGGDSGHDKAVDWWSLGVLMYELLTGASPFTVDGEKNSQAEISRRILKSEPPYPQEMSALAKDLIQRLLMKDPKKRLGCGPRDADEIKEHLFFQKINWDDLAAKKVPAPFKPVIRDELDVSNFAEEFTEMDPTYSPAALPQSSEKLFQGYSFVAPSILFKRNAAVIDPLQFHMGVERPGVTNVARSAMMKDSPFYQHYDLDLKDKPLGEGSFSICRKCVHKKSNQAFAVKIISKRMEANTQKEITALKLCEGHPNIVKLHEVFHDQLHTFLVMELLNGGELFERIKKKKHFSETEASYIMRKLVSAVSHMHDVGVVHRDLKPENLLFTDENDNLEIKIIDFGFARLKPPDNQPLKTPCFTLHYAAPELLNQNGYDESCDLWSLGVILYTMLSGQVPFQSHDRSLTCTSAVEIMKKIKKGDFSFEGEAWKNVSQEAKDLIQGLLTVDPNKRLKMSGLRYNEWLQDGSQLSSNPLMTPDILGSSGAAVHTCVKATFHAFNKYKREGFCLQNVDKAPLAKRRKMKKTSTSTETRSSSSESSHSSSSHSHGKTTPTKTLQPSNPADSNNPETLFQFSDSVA
# [6] = molecular target: Ribosomal protein S6 kinase alpha-5 (Homo sapiens) (UniProt O75582); conditions: at 1 µM
# [7] = molecular target: Ribosomal protein S6 kinase alpha-4 (Homo sapiens) (UniProt O75676); conditions: at 0.1 µM
# Chain of Ribosomal protein S6 kinase alpha-4 (Homo sapiens) (O75676 whole entry, looked up): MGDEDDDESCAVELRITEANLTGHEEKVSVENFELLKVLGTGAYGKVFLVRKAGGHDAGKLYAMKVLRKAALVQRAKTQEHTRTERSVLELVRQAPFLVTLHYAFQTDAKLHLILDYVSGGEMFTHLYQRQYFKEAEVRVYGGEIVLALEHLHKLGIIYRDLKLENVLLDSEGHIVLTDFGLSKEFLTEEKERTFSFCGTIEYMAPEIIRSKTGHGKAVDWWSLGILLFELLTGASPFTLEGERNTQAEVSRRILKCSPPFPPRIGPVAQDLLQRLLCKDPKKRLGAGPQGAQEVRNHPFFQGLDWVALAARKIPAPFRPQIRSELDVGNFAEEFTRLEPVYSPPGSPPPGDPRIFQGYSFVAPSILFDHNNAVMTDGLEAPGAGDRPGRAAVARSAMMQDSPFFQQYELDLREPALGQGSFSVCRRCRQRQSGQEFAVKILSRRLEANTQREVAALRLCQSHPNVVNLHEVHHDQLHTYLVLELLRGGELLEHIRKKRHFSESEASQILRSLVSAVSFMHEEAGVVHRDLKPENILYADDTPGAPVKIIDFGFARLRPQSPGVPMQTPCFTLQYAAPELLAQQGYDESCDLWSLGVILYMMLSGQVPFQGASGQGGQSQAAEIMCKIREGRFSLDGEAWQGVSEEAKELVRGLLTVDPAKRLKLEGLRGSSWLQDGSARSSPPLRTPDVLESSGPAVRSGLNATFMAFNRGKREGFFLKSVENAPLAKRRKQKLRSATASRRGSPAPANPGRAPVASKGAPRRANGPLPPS
# [8] = molecular target: Ribosomal protein S6 kinase alpha-4 (Homo sapiens) (UniProt O75676); conditions: at 1 µM
# [9] = molecular target: Ribosomal protein S6 kinase beta-1 (Homo sapiens) (UniProt P23443); conditions: at 0.1 µM
# Chain of Ribosomal protein S6 kinase beta-1 (Homo sapiens) (P23443 whole entry, looked up): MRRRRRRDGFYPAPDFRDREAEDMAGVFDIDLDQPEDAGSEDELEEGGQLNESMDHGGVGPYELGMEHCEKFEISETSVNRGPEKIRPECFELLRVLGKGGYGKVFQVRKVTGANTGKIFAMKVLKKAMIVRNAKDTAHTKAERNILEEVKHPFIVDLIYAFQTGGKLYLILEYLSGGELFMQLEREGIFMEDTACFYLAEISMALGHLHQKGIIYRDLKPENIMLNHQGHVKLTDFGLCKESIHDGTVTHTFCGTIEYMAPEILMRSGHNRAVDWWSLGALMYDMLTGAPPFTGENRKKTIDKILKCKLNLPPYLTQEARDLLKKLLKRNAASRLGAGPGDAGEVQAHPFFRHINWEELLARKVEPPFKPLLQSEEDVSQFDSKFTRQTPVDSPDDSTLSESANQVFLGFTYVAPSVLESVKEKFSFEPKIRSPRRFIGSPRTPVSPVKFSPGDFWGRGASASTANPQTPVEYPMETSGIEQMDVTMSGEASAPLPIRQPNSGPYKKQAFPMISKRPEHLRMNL
# [10] = molecular target: Ribosomal protein S6 kinase beta-1 (Homo sapiens) (UniProt P23443); conditions: at 1 µM
# [11] = molecular target: T1, 3-phosphoinositide-dependent protein kinase 1 (Homo sapiens) (UniProt O15530); conditions: at 0.1 µM;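 also: values are mean inhibition of PDK1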
# T1 sequence (whole entry): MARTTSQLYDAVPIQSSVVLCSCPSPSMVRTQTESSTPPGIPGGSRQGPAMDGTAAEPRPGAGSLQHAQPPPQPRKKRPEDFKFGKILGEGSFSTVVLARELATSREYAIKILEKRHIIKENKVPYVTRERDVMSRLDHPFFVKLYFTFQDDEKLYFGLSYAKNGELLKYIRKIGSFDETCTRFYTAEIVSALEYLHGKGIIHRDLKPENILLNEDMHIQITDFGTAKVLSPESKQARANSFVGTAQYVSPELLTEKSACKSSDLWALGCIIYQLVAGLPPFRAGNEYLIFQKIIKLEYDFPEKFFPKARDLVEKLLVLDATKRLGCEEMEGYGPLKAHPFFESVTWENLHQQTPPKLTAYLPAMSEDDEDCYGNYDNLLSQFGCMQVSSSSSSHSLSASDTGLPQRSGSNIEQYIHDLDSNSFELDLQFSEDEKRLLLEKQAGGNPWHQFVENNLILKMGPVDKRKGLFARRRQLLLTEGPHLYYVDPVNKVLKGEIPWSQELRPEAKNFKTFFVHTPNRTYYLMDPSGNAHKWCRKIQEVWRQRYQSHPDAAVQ
# [12] = molecular target: cAMP-dependent protein kinase catalytic subunit alpha (Homo sapiens) (UniProt P17612); conditions: at 0.1 µM
# [13] = molecular target: cAMP-dependent protein kinase catalytic subunit alpha (Homo sapiens) (UniProt P17612); conditions: at 1 µM
# [14] = molecular target: Protein kinase C alpha type (Homo sapiens) (UniProt P17252); conditions: at 0.1 µM
# [15] = molecular target: Protein kinase C alpha type (Homo sapiens) (UniProt P17252); conditions: at 1 µM
# [16] = molecular target: Protein kinase C beta type (Homo sapiens) (UniProt P05771); conditions: at 0.1 µM
# [17] = molecular target: Protein kinase C beta type (Homo sapiens) (UniProt P05771); conditions: at 1 µM
# [18] = molecular target: Protein kinase C eta type (Homo sapiens) (UniProt P24723); conditions: at 0.1 µM
# [19] = molecular target: Protein kinase C eta type (Homo sapiens) (UniProt P24723); conditions: at 1 µM
# [20] = molecular target: Protein kinase C gamma type (Homo sapiens) (UniProt P05129); conditions: at 0.1 µM;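 also: values are mean percent inhibition of PKC gamma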
# Chain of Serine/threonine-protein kinase MRCK alpha (Homo sapiens) (Q5VT25 whole entry): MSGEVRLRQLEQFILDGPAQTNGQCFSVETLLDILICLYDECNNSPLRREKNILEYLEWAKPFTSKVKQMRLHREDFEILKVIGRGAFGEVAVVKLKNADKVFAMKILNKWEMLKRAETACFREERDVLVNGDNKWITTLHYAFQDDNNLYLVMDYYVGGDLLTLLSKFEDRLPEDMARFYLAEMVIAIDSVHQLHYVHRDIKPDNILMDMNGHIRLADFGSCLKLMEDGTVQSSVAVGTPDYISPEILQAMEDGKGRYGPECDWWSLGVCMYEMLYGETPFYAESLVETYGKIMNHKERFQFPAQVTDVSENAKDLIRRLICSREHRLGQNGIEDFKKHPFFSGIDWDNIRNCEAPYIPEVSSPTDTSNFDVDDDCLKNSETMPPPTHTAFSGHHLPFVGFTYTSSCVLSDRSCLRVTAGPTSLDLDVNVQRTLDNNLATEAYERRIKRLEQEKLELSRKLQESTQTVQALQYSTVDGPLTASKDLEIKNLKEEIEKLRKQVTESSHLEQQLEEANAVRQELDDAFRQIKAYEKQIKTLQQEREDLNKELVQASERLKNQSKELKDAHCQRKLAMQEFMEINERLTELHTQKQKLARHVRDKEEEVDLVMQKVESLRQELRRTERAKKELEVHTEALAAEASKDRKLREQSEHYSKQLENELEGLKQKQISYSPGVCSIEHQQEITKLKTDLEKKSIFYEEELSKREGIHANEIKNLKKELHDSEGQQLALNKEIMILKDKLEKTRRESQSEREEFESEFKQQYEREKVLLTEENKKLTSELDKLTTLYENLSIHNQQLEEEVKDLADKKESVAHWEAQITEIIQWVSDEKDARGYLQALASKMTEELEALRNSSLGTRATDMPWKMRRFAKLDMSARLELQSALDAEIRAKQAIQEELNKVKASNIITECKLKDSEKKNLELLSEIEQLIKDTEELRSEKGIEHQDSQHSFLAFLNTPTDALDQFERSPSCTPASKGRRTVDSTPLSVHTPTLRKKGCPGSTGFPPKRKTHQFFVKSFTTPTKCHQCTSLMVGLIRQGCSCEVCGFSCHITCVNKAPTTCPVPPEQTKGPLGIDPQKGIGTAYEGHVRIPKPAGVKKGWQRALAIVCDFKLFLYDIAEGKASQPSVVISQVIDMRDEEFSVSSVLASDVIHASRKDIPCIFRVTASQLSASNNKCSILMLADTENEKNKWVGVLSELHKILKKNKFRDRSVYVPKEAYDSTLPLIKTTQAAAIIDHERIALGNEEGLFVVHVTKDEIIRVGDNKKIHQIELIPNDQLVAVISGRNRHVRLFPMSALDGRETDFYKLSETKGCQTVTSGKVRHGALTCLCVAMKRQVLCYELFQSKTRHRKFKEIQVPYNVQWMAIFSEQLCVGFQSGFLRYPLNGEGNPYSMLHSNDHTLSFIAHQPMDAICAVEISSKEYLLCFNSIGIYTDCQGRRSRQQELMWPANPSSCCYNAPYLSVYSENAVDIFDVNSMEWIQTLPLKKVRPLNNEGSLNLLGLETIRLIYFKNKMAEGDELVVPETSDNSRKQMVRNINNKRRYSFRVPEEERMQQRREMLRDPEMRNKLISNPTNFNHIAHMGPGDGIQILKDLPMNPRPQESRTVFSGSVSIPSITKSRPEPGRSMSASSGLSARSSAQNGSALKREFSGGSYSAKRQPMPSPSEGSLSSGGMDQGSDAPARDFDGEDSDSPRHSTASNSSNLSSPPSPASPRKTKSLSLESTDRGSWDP
SMILES,inhibition [1] [%],inhibition [2] [%],inhibition [3] [%],inhibition [4] [%],inhibition [5] [%],inhibition [6] [%],inhibition [7] [%],inhibition [8] [%],inhibition [9] [%],inhibition [10] [%],inhibition [11] [%],inhibition [12] [%],inhibition [13] [%],inhibition [14] [%],inhibition [15] [%],inhibition [16] [%],inhibition [17] [%],inhibition [18] [%],inhibition [19] [%],inhibition [20] [%]
COC(=O)Nc1nc2ccc(Oc3ccc(NC(=O)Nc4cccc(Cl)c4)cc3)cc2[nH]1,-2.43,-0.92,-0.72,-1.4,0.39,-1.18,0.82,-0.55,0.63,0.82,-0.86,2.12,0.79,0.15,-0.86,-1.37,-5.17,0.84,-0.24,0.84
CN1CCC(n2cnc(-c3ccc(F)cc3)c2-c2ccnc(N)n2)CC1,1.47,1.4,-1.13,1.3,0.55,2.23,0.42,3.67,-0.73,1.36,3.73,3.06,7.95,1.23,10.6,0.83,7.02,3.71,4.79,0.37
COc1cccc(-c2c[nH]c3c(N/N=C/c4ccncc4)ncnc23)c1,0.71,6.35,0.92,5.25,8.98,9.82,2.85,4.13,2.85,8.54,6.08,1.57,3.93,0.02,4.24,2.33,4.29,2.72,1.53,2.27
CC(C)(CO)CNC(=O)c1ccc2c(c1)/C(=N/Nc1ccc(S(N)(=O)=O)cc1)C(=O)N2,-0.66,-2.01,0.21,1.07,0.88,0.97,1.15,6.02,-0.13,2.2,13.1,0.87,1.58,-0.39,0.27,-0.69,0.02,2.86,-0.08,1.72
CCn1c(-c2nonc2N)nc2c(C#CC(C)(C)O)nc(OC[C@H](N)c3ccccc3)cc21,11.8,36.3,3.04,26.6,3.37,17.7,3.75,20.5,4.66,33.1,0.94,81.3,82.5,3.82,32.3,32.7,67.3,97.9,97.1,8.83
NS(=O)(=O)c1ccc(Nc2ncc(-c3ccccc3)o2)cc1,-0.91,-1.21,0.24,1.14,3.01,4.81,3,5.37,2.3,3.51,4.51,1.3,3.27,0,1.96,-0.16,1.54,3.2,1.9,1.28
Fc1ccc(-c2cc(-c3c[nH]nc3-c3ccccn3)ccn2)cc1,-0.62,2.14,-1.2,-2.11,2.42,1.68,2.17,3.21,0.99,2.4,0.78,1.9,2.54,0.45,0.88,1.93,3.1,4.28,6.6,-0.18
O=C(O[C@H]1CN[C@H](C#Cc2cc3ncnc(Nc4ccc(Cc5ccccc5)cc4)c3s2)C1)N1CCOCC1,-1.95,0.21,1.54,4.12,4.51,3.65,3.21,3.94,1.97,1.38,-1.22,4.03,5.91,0.96,4.81,2.02,4.66,2.47,4.45,4.28
CCN1CCC(CC(=O)Nc2n[nH]c3nnc(-c4cccc(F)c4F)cc23)CC1,-3.37,0.57,0.12,0.92,0.93,-0.87,2.22,1.55,0.65,0.08,1.89,1.6,3.23,0.66,1.58,2.14,0.03,1.63,3.3,3.44
Nc1nc(-c2cccc(Cl)c2)c(-c2ccc3ncccc3n2)s1,-0.36,5.58,-0.33,0.87,9.72,9.28,2.91,3.45,1.21,3.77,0.49,2.34,4.12,1.05,1.4,2.33,4.87,5.47,7.42,1.18
CS(=O)(=O)CCNCc1ccc(-c2ccc3ncnc(Nc4ccc(OCc5ccccc5)c(C(F)(F)F)c4)c3c2)o1,-6.32,-1.92,-0.98,-1.25,8.24,6.53,1.86,0.65,1.21,1.16,-0.19,1.37,1.5,0.59,0.28,0.21,1.23,4.55,5.11,2.66
c1cc(-c2cnn3nc(N4CCOCC4)ccc23)nc(NC2CC2)n1,0.21,-0.69,0.92,0.61,3.83,3.75,0.89,6.24,1.29,3.7,4.31,1.21,1.42,1.17,6.27,-0.45,-0.77,2.39,2.99,6.1
Cc1ccc(O)cc1Nc1ccnc2cc(-c3ccccn3)ccc12,0.02,-2.04,1.37,0.2,4.25,3.29,0.94,2.96,1.62,1.87,3.22,1.65,0.73,0.94,1.06,-0.22,0.21,4.81,3.71,5.48

# From ChEMBL document CHEMBL1961873, “Compounds: GSK PKIS; Assays: Nanosyn kinase panel” (2012)
